Screening results: PubChem, several laboratories
HePTP inhibitor: blocks human HePTP tyrosine phosphatase | P35236 | recombinant HePTP phosphatase activity, OD absorbance | inhibition, % at 20 µM | 110,000 tested, 0.64% active | AID 521; in the data active = inhibition above about 50%;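 note: plate controls were vehicle for no effect and reference inhibitor for full effect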
ERa SRC1 pot: ER-alpha (human) coactivator binding potentiation; 86,000 tested, 1.3% active; P03372; TR-FRET ERalpha-LBD/SRC-Cy5 coactivator binding, 2 h; 100 = basal binding, no effect; coactivator binding (% of control), % at 25.6 µM; in the data active = activity above about 200%;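 note: binding measured in presence of low estradiol as agonist stimulus; 0% = peptide alone without receptor and 100% = receptor with peptide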
ERb SRC1 inh: blocks coactivator binding to human estrogen receptor beta; TR-FRET ER-beta LBD / SRC1-Cy5 peptide binding; receptor agonist-loaded with 1 µM estradiol; 86,000 tested, 1.3% active; inhibition, % at 25.6 µM; Q92731; AID 633;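 active = compounds whose percent inhibition of the receptor-coactivator binding signal exceeds about 50% in the single-dose screen, limit read from the data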;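 note: 0% = receptor plus peptide wells without compound and 100% = peptide-only wells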
Target sequence (Q92731 whole entry, looked up, the tested form may be a part): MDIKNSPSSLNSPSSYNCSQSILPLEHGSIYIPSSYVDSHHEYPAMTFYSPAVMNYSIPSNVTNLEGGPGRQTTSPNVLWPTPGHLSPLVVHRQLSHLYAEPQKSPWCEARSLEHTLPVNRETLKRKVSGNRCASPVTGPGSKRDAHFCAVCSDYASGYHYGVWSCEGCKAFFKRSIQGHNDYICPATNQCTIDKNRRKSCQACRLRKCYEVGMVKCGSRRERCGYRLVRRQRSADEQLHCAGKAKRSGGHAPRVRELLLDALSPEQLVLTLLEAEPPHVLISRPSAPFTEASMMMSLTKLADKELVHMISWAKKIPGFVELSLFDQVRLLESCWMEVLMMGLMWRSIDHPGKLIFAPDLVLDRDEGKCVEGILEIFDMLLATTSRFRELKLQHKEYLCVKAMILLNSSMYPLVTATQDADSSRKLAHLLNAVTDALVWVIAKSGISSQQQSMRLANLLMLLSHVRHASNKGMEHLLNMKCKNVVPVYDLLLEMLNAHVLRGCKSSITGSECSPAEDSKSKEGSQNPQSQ
Candida biofilm: kills Candida albicans biofilms; C. albicans biofilm + clotrimazole, Alamar Blue; inhibition, % at 6 µM; 85,000 tested, 0.14% active;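 active = inhibition above 20%; inactive = inhibition below 20%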;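 note: preformed 24 hr biofilms exposed to compound for 48 hr; 0% = biofilm without compound and 100% = blank killed by clotrimazole plus chlorhexidine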
Smad3 FoxH1 inh: Smad3 (human) transcription factor binding inhibition; TR-FRET Smad3/Dy647-FoxH1 peptide binding, europium anti-His; inhibition, % at 25 µM; 88,000 tested, 0.29% active;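 active = compounds that reduce the energy-transfer binding signal between the protein and its labelled peptide by more than half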;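 note: 0% = Smad3 plus labelled peptide maximal FRET and 100% = peptide-only background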
ERa SRC1 inh: blocks coactivator binding to human estrogen receptor alpha; P03372; TR-FRET ER-alpha LBD / SRC-1 peptide, estradiol-bound; inhibition, % at 25.6 µM; 86,000 tested, 1.7% active; in the data active = inhibition above about 50%;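 note: 0% = receptor plus peptide control and 100% = peptide only without receptor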
Starred values were filed as active, the others as inactive; / = not tested or not shown; [ ] = remark or other dose. In the library only some 2.9% were active in any assay of this set; here they are far more common.

SMILES	HePTP inhibitor	ERa SRC1 pot	ERb SRC1 inh	Candida biofilm	Smad3 FoxH1 inh	ERa SRC1 inh
CCC(=O)c1coc2ccc(O)cc12	/	45.0	78.1*[fluorescence artefact?]	3.2	-3.5	67.1*[fluorescence artefact?]
COc1ccc(OC)c(C(=O)CSc2nnc(-c3ccc(OC)c(OC)c3)o2)c1	5.5	329.1*	27.1	5.2	-21.3	-10.5
COc1ccc(/C=C(/C#N)c2nc(-c3ccc(C)cc3)cs2)o1	-4.4	/	/	/	/	/
Oc1c(C=Nc2cccc3cccnc23)sc2ccccc12	/	63.7	50.8*[fluorescence artefact?]	6.2	0.2	78.8*
COc1ccc(CC(=O)OCC(=O)Nc2ncc(Cl)cc2Cl)cc1OC	/	99.0	-4.3	4.4	-6.7	-2.3
O=C(NC(NC(=O)c1ccccc1)c1cccc([N+](=O)[O-])c1)c1ccccc1	103.7*	/	/	/	/	/
N#Cc1c(N)nc(SCc2ccncc2)c(C#N)c1-c1cccs1	13.1	266.9*[fluorescence artefact?]	-5.5	5.4	2.7	-0.8
Cc1cccc(NC(=O)CSc2nc3ccccc3c3nc(CCc4c(C)n[nH]c4C)nn23)c1	/	30.9	45.2	7.4	9.5	66.5*[fluorescence artefact?]
Cc1cc(C)cc(OCc2nnc(SCC(=O)c3ccc(Br)cc3)o2)c1	-3.5	201.8*	-18.1	2.2	9.5	-19.5
COc1cc(NC(=O)c2ccc(C)c([N+](=O)[O-])c2)ccc1NC(=O)c1ccco1	4.7	/	/	/	/	/
Cc1cc(-n2ccnc2)n2c(nc3ccccc32)c1C#N	-3.7	69.2	5.8	1.4	-8.6	3.9
Cc1cc(C(F)(F)F)c2c(N)c(C(=O)Nc3cc(C)on3)sc2n1	7.7	214.5*[fluorescence artefact?]	19.8	2.6	40.9	2.2
Nc1c(C(=O)NCC2CCCO2)c2nc3ccccc3nc2n1/N=C/c1ccncc1 (stereo not drawn)	-6.3	313.7*[fluorescence artefact?]	0.1	9.9	21.4	-22.2
CCN1C(=O)C(C(=O)Nc2ccc(OC)cc2)C2CC1(C)Oc1ccccc12 (stereo not drawn)	-0.3	114.3	3.3	9.7	6.4	-11.6
Cc1nn(C)c(C)c1NC(=O)CSc1nc(Cc2ccccc2)nc2c1cnn2-c1ccccc1	11.0	140.9	56.0*[fluorescence artefact?]	1.9	1.8	81.8*[fluorescence artefact?]
O=C(N/N=C/c1ccc(O)cc1O)c1ccc([N+](=O)[O-])cc1	4.0	/	/	/	/	/
O=C(c1noc2c1CCCC2)N1CCN(C(c2ccccc2)c2ccccc2)CC1	9.8	239.7*	-9.9	-2.5	-2.1	-11.1
COC(=O)C1=C(O)/C(=C/c2ccccc2O)N=C1C	5.7	/	/	/	/	/
CN(C)c1ccc(C(=O)Nc2nnc(-c3ccc(Cl)cc3)o2)cc1	15.8	178.4	56.4*[fluorescence artefact?]	17.4	-56.7	63.9*[fluorescence artefact?]
CC(=O)Nc1ccc2oc(-c3cccc4c(Br)cccc34)nc2c1	2.7	/	/	/	/	/
CSc1nc(NC(N)=O)c2c3c(sc2n1)CC(C(C)(C)C)CC3 (stereo not drawn)	12.9	/	/	/	/	/
O=C(C(Sc1ccccc1)c1ccccc1)N1CCCC1 (stereo not drawn)	102.1*	/	/	/	/	/
CCOc1ccccc1N1CCN(C(=O)c2ccc([N+](=O)[O-])cc2Cl)CC1	-1.7	/	/	/	/	/
CCOC(=O)c1ccc(N2NC(=O)/C(=C/c3cccc(OC)c3O)C2=O)cc1	55.4*	/	/	/	/	/
CCOC(=O)N1CCC(NC(=O)c2cccc3c2C(=O)N(c2ccc(OC)cc2)C3)CC1	46.6	57.3	52.3*	3.1	10.2	72.2*[fluorescence artefact?]
SMILES	HePTP inhibitor	ERa SRC1 pot	ERb SRC1 inh	Candida biofilm	Smad3 FoxH1 inh	ERa SRC1 inh
CCC1=NN2C(=N)/C(=C/c3ccc(OC)c(OC)c3)C(=O)N=C2S1	-7.6	/	/	/	/	/
O=C(C[n+]1ccc2ccccc2c1)c1ccc2ccc3ccccc3c2c1	/	/	/	/	81.3*	/
O=C(Cc1sc(-c2ccccc2Cl)nc1-c1ccccc1)Nc1ccccc1	/	234.7*[fluorescence artefact?]	-3.7	3.7	-71.6	9.4
Cc1ccc(NC(=O)c2ccc([N+](=O)[O-])cc2Cl)c(Br)c1	-0.9	/	/	/	/	/
N#Cc1c(C(F)(F)F)cc(-c2cccs2)nc1SCC(=O)Nc1ccc(S(N)(=O)=O)cc1	73.2*	/	/	/	/	/
CCOc1ccc(N2C(=O)/C(=C/c3ccc(-c4cc([N+](=O)[O-])ccc4Cl)o3)C(=O)NC2=S)cc1	10.2	/	/	/	/	/
COc1cccc(N2CCN(c3ncccn3)CC2)c1	6.9	338.2*[fluorescence artefact?]	-2.5	1.9	-9.9	-2.3
Cc1ccc(OCC(=O)Nc2ccc(Nc3ccccc3)cc2)c(C)c1	11.2	/	/	/	/	/
COc1ccc(-c2nnc(-c3cc4c(ccc5ccccc54)oc3=O)o2)cc1	/	120.0	20.3	3.6	-2.3	51.6*
Cc1ccc2nc(N3CCN(Cc4nnnn4Cc4ccccc4)CC3)c(C#N)cc2c1	6.2	372.4*[fluorescence artefact?]	30.1	0.4	-4.0	38.5
